Experimental data reported in PubChem BioAssay (NCI).
About 79,000 compounds went through this panel and 15% of them were active in at least one assay; those are over-represented in the sample as a whole. Cut-off read from the data, not from the text of the source: active = growth inhibition above about 70%; inactive = the rest.

Key:
[1] = NCI Yeast Anticancer Drug Screen. Data for the rad50 strain (AID 155);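 note: 0% = growth of vehicle-only cultures of the same strain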; conditions: S. cerevisiae rad50 strain growth inhibition; at 50.0 µM; hits give high values
In short: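 A DNA repair-deficient yeast mutant serves as the test organism; compound-induced growth inhibition is calculated against vehicle-treated cells.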

[2] = NCI Yeast Anticancer Drug Screen. Data for the mec2-1 strain (AID 157); conditions: S. cerevisiae mec2-1 strain, at 50.0 µM, hits give high values
In short: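 Mutant yeast (mec2-1) grown with compound; growth inhibition relative to vehicle control reported.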

[3] = NCI Yeast Anticancer Drug Screen. Data for the sgs1 mgt1 strain (AID 161);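 note: 0% = growth of cultures given vehicle only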; conditions: S. cerevisiae sgs1 mgt1 strain, at 50.0 µM, hits give high values
In short: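 Percent growth inhibition was derived by comparing compound-exposed mutant yeast with vehicle-exposed cultures. The strain carries alterations in DNA damage repair.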

[4] = NCI Yeast Anticancer Drug Screen. Data for the cln2 rad14 strain (AID 165);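 note: 0% = growth equal to vehicle treated cultures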; conditions: S. cerevisiae cln2 rad14 strain, at 50.0 µM, hits give high values
In short: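 Readout is yeast growth inhibition versus vehicle-treated controls, using a strain with cln2 and rad14 alterations exposed to compound.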

[5] = NCI Yeast Anticancer Drug Screen. Data for the bub3 strain (AID 167); conditions: S. cerevisiae bub3 mutant strain, at 50.0 µM, hits give high values
In short: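 Inhibition values come from growth of compound-treated mutant yeast normalised to vehicle-treated controls.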

[6] = NCI Yeast Anticancer Drug Screen. Data for the mlh1 rad18 strain (AID 175); conditions: S. cerevisiae mlh1 rad18 strain growth inhibition; at 50.0 µM; hits give high values
In short: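 Genetically defined yeast (DNA repair-deficient) exposed to compounds; growth inhibition determined relative to vehicle.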

Measured: growth inhibition

CCCCCCNC(=O)c1ccc(C(=O)NCCCCCC)cc1
inactive: [1] 3.4% | [2] -13.3% | [3] -27% | [4] -19.5% | [5] 6% | [6] -31.9%

CC(C)CC(O)(CC(C)C)C(CCC(=O)Nc1ccccc1)C(=O)Nc1ccccc1 (centres undefined)
inactive: [1] 26.1% | [2] 11.9% | [3] 1.9% | [4] -52.1% | [5] -8.5% | [6] 7.6%

C/C(=N/Nc1ccc([N+](=O)[O-])cc1[N+](=O)[O-])C1=CCCCC1
inactive: [1] -0.2% | [2] -1.35% | [3] -0.95% | [4] -4.8% | [5] 3.15% | [6] -4.85%

CCCC(=O)C(O)CCC (centres undefined)
inactive: [1] -20.5% | [2] -16.7% | [3] -2.6% | [4] -47.9% | [5] 1.65% | [6] -26.1%

CC(=O)c1cccc(NC(=O)N2CCCCC2C)c1 (centres undefined)
inactive: [1] -4.9% | [2] 29.9% | [3] 8.9% | [4] -13.3% | [5] 15.2% | [6] -12.8%

Cn1c(N2CCCC2)c(C=O)c(=O)n(C)c1=O
inactive: [1] 4.5% | [2] 1.45% | [3] 8.6% | [4] 21.3% | [5] -10.9% | [6] -15.1%

N#Cc1ccc(OC(=O)Nc2cccc(Cl)c2Cl)cc1
inactive: [1] -3.7% | [2] -25.4% | [3] 2.95% | [4] 15.7% | [5] 0.55% | [6] -9.45%

CCN(CC)C(=O)N1CCN(c2ccccc2)CC1
inactive: [1] -1.4% | [2] 12.3% | [3] -4.95% | [4] 5.65% | [5] 3.45% | [6] -23.8%

Cc1cccc2c(C(=O)O)c3cccc(C)c3nc12
inactive: [1] 2.9% | [2] -0.15% | [3] 8.35% | [4] 18.6% | [5] 5.3% | [6] -3.95%

Nc1cccc2c1C(=O)c1cccc(N)c1C2=O
inactive: [1] 7.65% | [2] 16.4% | [3] 8.4% | [4] -7.35% | [5] 8.2% | [6] 21.9%

CSCCC(NCc1c(O)ccc2c(-c3ccccc3)cc(=O)oc12)C(=O)O (centres undefined)
inactive: [1] -23.3% | [2] -20.5% | [3] -30.1% | [4] -1.5% | [5] -2.95% | [6] -31.2%

CCCCC(N)CSSCC(N)CCCC (centres undefined)
inactive: [1] -20.8% | [2] -44% | [3] -23.3% | [4] -20.1% | [5] -50.6% | [6] -35.6%

CC(=C/c1ccccc1)/C=C1/NC(=S)N(CN2CCCCCC2)C1=O
inactive: [1] 5.15% | [2] -22.1% | [3] 19.9% | [4] -10.2% | [5] -9.75% | [6] -14.8%

CC/C(=N\N=C(/CC)c1ccc[nH]1)c1ccc[nH]1
inactive: [1] 36.8% | [2] -23.8% | [3] 10.2% | [4] 5.9% | [5] 23.3% | [6] 9.25%

O=C1C=CC(=O)N1CCCCN1C(=O)C=CC1=O
inactive: [1] 18.8% | [2] 3.75% | [3] -17.9% | [4] -20.1% | [5] -14.4% | [6] -11.9%

CC1=CC(=O)N2CCN=C2S1
inactive: [1] -7.05% | [2] -14.9% | [3] 1.65% | [4] -20.6% | [5] -3% | [6] -5.75%

COc1ccc(-c2cc(-c3cc(C)cc(Br)c3O)no2)cc1
inactive: [1] -6.55% | [2] -13.3% | [3] -10.8% | [4] -3.2% | [5] -4.4% | [6] 14.3%

CC(C)c1ccc(O)c(Cc2cc(C(C)C)cc(Cc3cc(C(C)C)ccc3O)c2O)c1
inactive: [1] -14.3% | [2] -3.2% | [3] -10.2% | [4] 4.6% | [5] 1.1% | [6] -3.25%

O=C1NNC2NC(=O)C3(NN2C1=O)c1ccccc1-c1ccccc13 (centres undefined)
inactive: [1] -18% | [2] -21.5% | [3] 0.45% | [4] -5.8% | [5] -11.7% | [6] -15.4%

NC(=O)c1cc[n+](-c2ccc([N+](=O)[O-])cc2[N+](=O)[O-])cc1
inactive: [1] 19.2% | [2] 0.45% | [3] 27.2% | [4] 34.6% | [5] 19.2% | [6] 56.5%

CCOC(=O)c1ccc(N=Nc2c(N)nc(N)nc2N)cc1
inactive: [1] -10.4% | [2] 10.3% | [3] -1.7% | [4] -61.4% | [5] -0.15% | [6] -11%

O=c1cnn(C2OC(C(O)CO)C(O)C2O)c(=O)[nH]1 (centres undefined)
inactive: [1] -6.9% | [2] -81.5% | [3] -8.75% | [4] -27.6% | [5] -11.2% | [6] -18.4%

COC1/C=C/OC2(C)Oc3c(C)c(O)c4c(O)c(c(C=NNC(=O)c5ccc(N)cc5)c(O)c4c3C2=O)NC(=O)/C(C)=C/C=C/C(C)C(O)C(C)C(O)C(C)C(OC(C)=O)C1C (centres undefined)
inactive: [1] -3.55% | [2] 13.5% | [3] -3.25% | [4] -17.6% | [5] -5.3% | [6] 29.4%

O=C1C=CC(CCCCCn2ccc(=O)[nH]c2=O)C(=O)N1 (centres undefined)
inactive: [1] -8.25% | [2] 3.15% | [3] 14.7% | [4] 13.8% | [5] -6.6% | [6] -0.25%

C=CCN(CC=C)c1nc(N)c2ccc(Cl)cc2n1
inactive: [1] -8% | [2] -8% | [3] -6.65% | [4] -52.4% | [5] -10.8% | [6] -6.45%

O=C(Nc1ccc2ccccc2c1)c1ccc(Cl)cc1
inactive: [1] 4.65% | [2] -9.65% | [3] -15.1% | [4] 7.05% | [5] 31.4% | [6] 1.4%

CCOC(=O)NC(=O)c1cn(CCN2CCN(C(=O)CCCCCCCCCCNc3ncnc4nc[nH]c34)CC2)c(=O)[nH]c1=O
inactive: [1] -18.5% | [2] -6.75% | [3] -12.8% | [4] -25.6% | [5] 0.05% | [6] -14.2%

COc1cccc2c(SCC(=O)Nc3ccccc3-c3ccccc3NC(=O)CSc3c4ccccc4nc4c(OC)cccc34)c3ccccc3nc12
inactive: [1] -2.4% | [2] 3.35% | [3] -15.8% | [4] -36% | [5] -2% | [6] -28.8%

O=C1c2ccccc2C(O)(c2ccc(O)cc2)c2ccccc21
inactive: [1] -3.25% | [2] 0.1% | [3] -0.95% | [4] -0.3% | [5] 6.1% | [6] 6.2%

O=C(O)C(c1ccccc1)S(=O)(=O)c1ccccc1 (centres undefined)
inactive: [1] 3.55% | [2] -7% | [3] 8.85% | [4] -16.7% | [5] -11.5% | [6] 5.95%

CC1=C(CCCO)/C(=N\O)CCC1
inactive: [1] 3.75% | [2] -1.75% | [3] -3% | [4] -30.4% | [5] 17.5% | [6] -28%

O=COCc1ccc(Cl)cc1Cl
inactive: [1] 16.9% | [2] -2.75% | [3] -5.65% | [4] 5% | [5] -1.35% | [6] -11.7%

C=C(Cl)C(C)(Cl)CCC(Cl)C(C)(C)Cl (centres undefined)
inactive: [1] 21.9% | [2] 16.4% | [3] 29.6% | [4] 42.5% | [5] 32.2% | [6] 25.3%

C=CCn1c(=O)c(C(=O)Nc2nc(C34CC5CC(CC(C5)C3)C4)cs2)c(O)c2ccccc21
inactive: [1] -22.7% | [2] -4.6% | [3] -14.1% | [4] 4.4% | [5] 4.5% | [6] -19.1%

O=C1OCC/C1=C1/Nc2ccccc2NC1=O
inactive: [1] -13.1% | [2] -24% | [3] -8.1% | [4] -22.2% | [5] -16.4% | [6] -13.8%

COc1cccc2ccc(C(=O)c3ccccc3)nc12
inactive: [1] 34.2% | [2] -3.2% | [3] 7.8% | [4] 23.6% | [5] 28.2% | [6] 15.9%

C1CCC2C(C1)CCCC2CC1CCCC2CCCCC21 (centres undefined)
inactive: [1] -11.2% | [2] 1.1% | [3] -10.3% | [4] -17.5% | [5] -9.05% | [6] -4.65%

O=C(c1ccccc1)C(CBr)C(Br)c1ccccc1 (centres undefined)
inactive: [1] -17.4% | [2] 24.7% | [3] 10.1% | [4] -24.8% | [5] 16.9% | [6] 1.75%

ClC1(Cl)C2CCOC21n1cnc2ccccc21 (centres undefined)
inactive: [1] 11.8% | [2] -5.1% | [3] -8.3% | [4] 4.95% | [5] 8.25% | [6] -11.2%
